Results as given in PubChem BioAssay AID1918969 (ICCB-Longwood Screening Facility, Harvard Medical School, 2023).
About 280 (0.15%) of roughly 190,000 compounds were called active. Rule as the data show it: active = inhibition above about 27% (passing the limit was not always enough); inactive = the rest. The entries come from a sample that favours actives as a whole.

test system: HCMV UL50-UL53 nuclear egress complex (human cytomegalovirus); assay: inhibitors of HCMV UL50-UL53 interaction, biochemical, HTRF (AID 1918969); settings: normalized percent inhibition, stronger effect = higher value, concentration not given here

SMILES | inhibition
COc1ccc(-c2cc(C3CC3)nc3sc(C(N)=O)c(N)c23)cc1 | -38.3% (inactive)
Cc1cccc(NC(c2ccccn2)c2ccc3cccnc3c2O)n1 (stereo unspecified) | -53.1% (inactive)
CCCCCC#CCC#CCCCCCCCC(=O)O | -8.8% (inactive)
CNC(=O)COC(=O)c1ccc(Br)o1 | -3.2% (inactive)
O=C(NN1C(=O)/C(=C/c2ccc(-c3ccc([N+](=O)[O-])cc3)o2)SC1=S)c1ccccc1[N+](=O)[O-] | -1.8% (inactive)
OC(Cc1nc2ccccc2o1)c1ccccc1 (stereo unspecified) | -3.6% (inactive)
O=C(OCc1nc2ccccc2s1)c1coc2ccccc2c1=O | 54.6% (active)
CC(C)(Oc1ccc(Cl)cc1)C(=O)OCCN1CCCC1=O | 16.4% (inactive)
CCOc1cc(/C=C2/C(=O)N(c3nn[nH]n3)N=C2C)cc(Cl)c1OCC | -8.7% (inactive)
C/C(=N\O)C(C)(C)Nc1ccccc1 | 24.2% (inactive)
Cc1ccc(CNC(=O)c2ccc(-n3nnc4cccnc43)cc2)cc1 | -21.8% (inactive)
Nc1c(C(=O)N2CCc3ccccc3C2)sc(=S)n1-c1ccccc1 | 3.7% (inactive)
NCC(c1ccccc1)N1CCCC1 (stereo unspecified) | -3.2% (inactive)
Cc1ccc(C)c2c1NC(c1ccc(Br)cc1)C1CC=CC21 (stereo unspecified) | -3.3% (inactive)
Cc1n[nH]c(C)c1Cc1ccc(N)cc1 | -0.1% (inactive)
CCCCn1c(SCC(=O)N2CCCC2)nc2cn(C)nc2c1=O | -19.7% (inactive)
O=C1c2ccccc2C(=O)C1c1ccccc1F | -3.9% (inactive)
CCOC(=O)c1c(C)oc2nc(COc3ncnc4c3cnn4-c3ccccc3)nc(N)c12 | -27.9% (inactive)
O=C(CC(c1ccccc1)c1ccccc1)NCc1ccco1 | 13.4% (inactive)
C=CCn1c(=O)c(C(=O)NCc2ccc3c(c2)OCO3)c(O)c2ccccc21 | -23.4% (inactive)
Cc1ccc(S(=O)(=O)N/N=C2/CSCC2NC(=O)c2ccccc2)cc1 (stereo unspecified) | -22.7% (inactive)
COC(=O)c1sccc1NC(=O)c1cc(=O)n2c(nc3cc(C)c(C)cc32)s1 | -30.2% (inactive)
CC1CN(Cn2[nH]c(=O)ccc2=O)CC(C)O1 (stereo unspecified) | -7.4% (inactive)
COC(=O)c1cc(OC(=O)c2cc(OC)cc(OC)c2)cc(C(=O)OC)c1 | 6.8% (inactive)
CC(C)(C)c1ccc(CN2C(=O)N(Cc3ccccc3)S(=O)(=O)c3ccccc32)cc1 | -19.5% (inactive)
COc1cc(-c2noc(-c3ccccc3)n2)ccc1OCC(=O)Nc1ccc(F)cc1 | -31.7% (inactive)
